Results published in PubChem BioAssay AID1347076 (National Center for Advancing Translational Sciences (NCATS), 2019).
Out of some 400,000 compounds screened, about 13,000 (3.2%) were called active. A call without a number means that no potency is given here. Not shown: some 18% with an inconclusive outcome. Calls follow the shape of the dose curve; as a rule, active = well fitted cell-killing curve with a large enough effect; inconclusive = small, poorly fitted or top-dose-only effect, or effect the other way; inactive = flat fitted curve, though single readings scatter. Only a selection was taken, and actives are over-represented in it overall.

Assay: qHTS assay for MDR1-selective chemotherapeutics: Primary screen using the drug-selected MDR subline cells KB-V1; also: nearly all actives have a fitted effect of over 60% in size
Conditions: KB-V1 MDR cells viability, CellTiter-Glo, 72 h; series mostly up to 46.1 µM
How it was run: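 Cytotoxicity toward P-gp-expressing KB-V1 cells was determined as loss of CellTiter-Glo luminescence after 72 h at 37 degrees C. Compounds were tested in quantitative HTS format across a concentration range, with curves fitted to normalized data.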
Potency is read from the fitted curve at half-maximal effect.

Row | Structure (SMILES) | Potency
1 | Cc1ccc(OCC(=O)Nc2ccccc2C(=O)NC2CC2)cc1C | inactive
2 | COc1ccccc1OCCCCCCN1CCN(C)CC1 | inactive
3 | CCCCCc1c(Cc2ccccc2)ncn1CCc1ccccc1OC | inactive
4 | CCCC(=O)N1CCC1(C)C(=O)NCc1ccc(C(C)C)cc1 (configuration not stated) | inactive
5 | NC(Cc1ccc(F)cc1)c1csc(Nc2nncc3ccccc23)n1 (configuration not stated) | inactive
6 | Cn1c(-c2ccco2)nc2cc3ccccc3cc21 | 8.2 µM (active)
7 | CCC(=O)NCc1cc(-c2nn(C)c(=O)c3ccccc23)ccc1OC | inactive
8 | O=C(Nc1cccn(Cc2ccccc2Cl)c1=O)NC1CCCCC1 | inactive
9 | CC(C)(C)S(=O)N1Cc2cc(C(=O)NCCCN3CCOCC3)nc(-c3cccc(-c4cc5ccccc5o4)c3)c2[C@H]1CCO (some centres not stated) | inactive
10 | COc1ccc(N2CCN(C(=O)c3ccc4c(Cl)c5c(nc4c3)CCCC5)CC2)cc1 | inactive
11 | Cc1nn(-c2ccccc2)c(Cl)c1/C=C/C(=O)c1ccc(O)cc1 | 20.6 µM (active)
12 | O=C(c1ncn2c1c(=O)[nH]c1ccccc12)N1CCc2ccccc2C1 | inactive
13 | N=c1n(Cc2ccc(Cl)cc2)c2ccccc2n1CC(O)c1ccco1 (configuration not stated) | 20.6 µM (active)
14 | COc1ccc2c(c1)CCc1c(C(=O)N3CCCC3)noc1-2 | inactive
15 | CC(=O)c1c(C)[nH]c(C(=O)COC(=O)c2cccc(S(=O)(=O)N(C)c3ccccc3)c2)c1C | 11.6 µM (active)
16 | CC(NC(=O)CC1SC(N)=NC1=O)c1ccccc1 (configuration not stated) | inactive
17 | Cc1ccc([C@H]2C[C@H](O)[C@@H](n3cc(COC(=O)c4ccccc4)nn3)CN2C(=O)C2CCCCC2)cc1 | inactive
18 | FC(F)(F)Oc1ccccc1C(c1nnnn1C1CCCCC1)N1CCN(C/C=C/c2ccccc2)CC1 (configuration not stated) | inactive
19 | CC1CCCN(CC(O)COCc2ccccc2)C1 (configuration not stated) | inactive
20 | O=[N+]([O-])c1ccc(CN2CC(N3CC=CC3)CS2(=O)=O)cc1 (configuration not stated) | inactive
21 | O=C(/C=C/c1ccccc1)N/C(=C/c1ccccc1)C(=O)Nc1ccccc1O | 23.1 µM (active)
22 | CN(C)c1ccc(/C=c2\[nH]c(=O)/c(=C/c3ccc(N(C)C)cc3)[nH]c2=O)cc1 | inactive
23 | Cc1ccccc1OS(=O)(=O)c1cccc([N+](=O)[O-])c1 | inactive
24 | O=C(NCc1cccs1)C1CCN(S(=O)(=O)c2ccc3c(c2)OCCO3)CC1 | inactive
25 | N#Cc1ccc[n+](CC(=O)c2ccc(F)cc2)c1 | inactive
26 | O=C(Nc1ccc2c(c1)CCC2)c1cccc(S(=O)(=O)Nc2ccccc2Cl)c1 | 20.6 µM (active)

Row | Structure (SMILES) | Potency
27 | COc1cc(C)cc(CN2CCC(Cc3ccccc3)CC2)c1O | inactive
28 | O=c1c([N+](=O)[O-])cc(C(F)(F)F)cn1Cc1cccc(Cl)c1 | 18.4 µM (active)
29 | COc1ccc(C2=NN(C(=O)CSc3nnnn3C)C(c3ccco3)C2)cc1 (configuration not stated) | inactive
30 | CN1OC[C@@H]2CN(S(=O)(=O)c3cccc(C(F)(F)F)c3)[C@H](c3ccc(-c4cc5ccccc5o4)cc3)C[C@@H]21 | inactive
31 | O=C(CSc1ccc(-c2ccco2)nn1)Nc1cccc(F)c1 | 10.3 µM (active)
32 | C=CCN1CCN(c2ccncc2S(=O)(=O)N2CCN(C)CC2)CC1 | inactive
33 | COc1ccc(-c2cnc3c(c2)C(=O)N([C@H](C)CO)C[C@@H](C)[C@H](CN(C)Cc2ccccc2)O3)cc1 | inactive
34 | O=C(CSc1nc2ccccc2c(=O)n1CCCO)NC1CC1 | inactive
35 | CNC(=S)N/N=C/c1ccc(OCc2ccccc2)c(Br)c1 | inactive
36 | Cc1ccc(S(=O)(=O)N(C)CC(=O)NCC(c2ccc(F)cc2)N2CCOCC2)cc1 (configuration not stated) | inactive
37 | CCOC(=O)c1cccc(NC(=O)C(Cc2ccccc2)NS(=O)(=O)c2cccc3nsnc23)c1 (configuration not stated) | inactive
38 | COc1ccccc1N1CCN(Cc2cc(OC)c3c(c2)OCO3)CC1 | inactive
39 | Cc1cc(C)cc(NS(=O)(=O)c2ccc(Oc3ncc(C(F)(F)F)cc3Cl)cc2)c1 | 16.4 µM (active)
40 | CCOC(=O)C1C(=O)NC(N2CCN(c3ccccc3)CC2)=NC1c1ccco1 (configuration not stated) | inactive
41 | O=c1c(NCc2cccs2)nccn1-c1ccccc1 | inactive
42 | CCN(CC)C(=O)C(C)N1c2cccc3cccc(c23)S1(=O)=O (configuration not stated) | inactive
43 | Cc1ccc(C(=O)CSc2nc3ccccc3c(=O)n2N)o1 | 11.6 µM (active)
44 | Cc1nc(Nc2ccc(S(=O)(=O)N3CCCC3)cc2)c2nnn(Cc3ccccc3)c2n1 | inactive
45 | Cc1ccc(-c2noc(CSc3nnc(-c4ccc(Cl)cc4)n3C)n2)cc1 | inactive
46 | COc1ccc(C(C)(NC(C)=O)c2nc(-c3ccc(S(C)(=O)=O)cc3)cs2)cc1 (configuration not stated) | inactive
47 | Cc1nn(Cc2ccc(Cl)cc2)c(Cl)c1/C=N/NC(=O)c1cccnc1 | inactive
48 | CN(Cc1cncn1C)c1ncnc2ccc(-c3ccc4c(c3)OCO4)cc12 | inactive
49 | O=[N+]([O-])c1ccc(S(=O)(=O)N2CCN(c3nc(-c4ccccc4)nc4ccccc34)CC2)cc1 | inactive
50 | CCOc1ccc(CCN2C(=S)N([C@@H](CC(C)C)CN3CCC[C@@H]3CN3C(=S)NC[C@@H]3Cc3ccc(O)cc3)C[C@@H]2CC(C)C)cc1 | inactive
51 | Cc1ccc(NC(=O)Nc2cccnc2)cc1 | inactive
52 | Cc1cc(C(=O)N/N=C\C(Br)=C\c2ccccc2)c(C)o1 | inactive

Row | Structure (SMILES) | Potency
53 | COc1ccc(C(=O)N2CCCCC2c2cc(C(=O)Nc3ccccc3)no2)cc1 (configuration not stated) | inactive
54 | COc1ccc(-n2c(-c3ccc(Cl)cc3)n[nH]c2=S)c(OC)c1 | inactive
55 | COC(=O)CN(c1nc(C)c(Cl)c(OC)n1)S(=O)(=O)c1ccc(C)cc1 | 13 µM (active)
56 | CN(Cc1ccccc1)C(=O)CSc1nc2ccccc2[nH]1 | inactive
57 | Cc1ccc(-c2nc3ccc(Cl)cn3c2Cc2ccccc2)cc1 | inactive
58 | N#CCC(=O)N/N=C/c1cn(Cc2ccc3ccccc3c2)c2ccccc12 | inactive
59 | O=C1CCCC2=C1[C@@]1(CCC(c3ccccc3)C1)N=C(Nc1nc3ccccc3o1)N2 (some centres not stated) | inactive
60 | Cn1c(SCC(=O)OC2CCCCC2)nnc1-c1ccc(S(=O)(=O)N2CCCC2)cc1 | inactive
61 | Cc1ccccc1NC(=O)Cn1c(=O)n(CC2CCC(C(=O)NCCc3ccccc3)CC2)c(=O)c2ccccc21 (configuration not stated) | inactive
62 | CCc1oc(-c2ccc(OC)cc2)c(C(=O)OCCCCCO)c1C(C)OCCO (configuration not stated) | inactive
63 | CN(C)c1ccc(/C=C/c2c3ccccc3nc3ccccc23)cc1 | inactive
64 | Cc1cc(NC(=O)c2cc(-c3cccs3)on2)nn1Cc1ccc(Cl)cc1 | 9.2 µM (active)
65 | COc1ccc(-c2[nH][nH]c(=O)c2NC(=O)c2ccc([N+](=O)[O-])cc2)cc1 | inactive
66 | CC(C)Oc1cc(F)ccc1-c1cc(C(=O)Nc2ccc(F)cc2)[nH]n1 | inactive
67 | O=C(OC/C=C/CSc1nnc(-c2cccc3ccccc23)o1)c1ccc(F)cc1 | inactive
68 | CCSc1ccccc1C(=O)NCc1ccc(OC)cc1 | 20.6 µM (active)
69 | Cc1ccc(-c2nc3ccccc3[nH]2)cc1N | 10.3 µM (active)
70 | Cc1nc(C(F)(F)F)ccc1C(=O)N1CCC1(C)C(=O)NS(=O)(=O)c1ccccc1Cl (configuration not stated) | inactive
71 | Cc1nc(-c2ccc(F)cc2)c(CC(=O)Nc2cccc(S(=O)(=O)N3CCOCC3)c2)s1 | inactive
72 | O=[N+]([O-])c1cc(-c2nc(-c3ccccc3)no2)ccc1NCc1ccco1 | inactive
73 | CCn1c(Cc2ccc(OC)cc2)nnc1SCC(=O)Nc1ccc(N2CCOCC2)cc1 | inactive
74 | C=CCN(CC=C)S(=O)(=O)c1ccc(C(=O)Nc2nc3c(s2)CCc2ccccc2-3)cc1 | inactive
75 | C=CCn1c(SCc2c(C)noc2C)nc2sc3c(c2c1=O)CCC(C)C3 (configuration not stated) | 4.61 µM (active)
76 | CC(C)CCNC(=O)CSc1nc2ccccc2nc1Cc1ccc(Cl)cc1 | inactive
77 | CCOC(=O)N/N=C/c1cn(Cc2ccccc2Cl)c2ccccc12 | 5.8 µM (active)
78 | COC(=O)c1sc2ncccc2c1-n1c(C)ccc1C | inactive

Row | Structure (SMILES) | Potency
79 | O=C(CCn1c(=O)c2ccccc2n(Cc2ccc(Cl)cc2)c1=O)NCc1ccc2c(c1)OCO2 | inactive
80 | CCC(C)NC(=O)Cn1nc(C(F)(F)F)c2c1CCC2 (configuration not stated) | inactive
81 | CCOC(=O)c1cnc(SCC(=O)Nc2ccccc2C(=O)OC)nc1N | 2.59 µM (active)
82 | Cc1cccc(-n2c(N)c(C(=O)N3CCN(C)CC3)sc2=S)c1 | inactive
83 | O=C(c1ccco1)N(Cc1cccs1)c1ccc(O)cc1 | inactive
84 | O=[N+]([O-])c1ccc(CN2CC(N3CCC(c4ccccc4)CC3)CS2(=O)=O)cc1 (configuration not stated) | inactive
85 | O=C1c2ccccc2C(=O)N1CCC#Cc1ccc2cc(C3(O)CCCCC3)oc(=O)c2c1 | inactive
86 | CN(C)C(=O)c1cccc(-c2cnc3sc(NCc4ccc5c(c4)OCO5)nn23)c1 | inactive
87 | COC(=O)[C@]12CCCCC=C1N(Cc1cccc3ccccc13)C(=O)[C@H](CC(=O)N1CCOCC1)C2 | inactive
88 | Cc1ccc(C(C)(C)C)c(OCCCCN2CCCC2)c1 | 20.6 µM (active)
89 | CC1=C(C(=O)OCC(C)C)C(c2ccc(OCc3ccccc3)cc2)N2C(=O)CCSC2=N1 (configuration not stated) | inactive
90 | CCc1cccc(NC(=O)Cn2nc(CC)n3c(cc4cc(C)ccc43)c2=O)c1 | inactive
91 | COc1ccc(CNC(=O)CCn2cccc2)cc1 | inactive
92 | CCC(=O)N1CCc2cc(S(=O)(=O)NC(CC(C)C)C(=O)NCCc3cccc(C)c3)ccc21 (configuration not stated) | inactive
93 | C[C@H](CO)N1C[C@H](C)[C@H](CN(C)C(=O)c2ccncc2)OCc2ccccc2-c2c(n(C)c3ccccc23)C1=O | inactive
94 | C/C(=N\Nc1ncc(Cl)cc1Cl)c1ccc(S(=O)(=O)NCc2ccco2)cc1 | 2.06 µM (active)
95 | Cc1ccccc1CSCCNC(=O)c1ccc(N(C)S(=O)(=O)c2ccccc2)cc1 | 13 µM (active)
96 | COc1ccc(C(=O)Nc2c(Cl)cc(Cl)cc2C(=O)N2CCC(C)CC2)cc1 | 3.26 µM (active)
97 | Cn1c(=O)[nH]c(=O)c2c1nc(CN1CCN(c3ccccc3F)CC1)n2CCc1ccccc1 | inactive
98 | CCCS(=O)(=O)NC(=O)C1(C)CCCN(C(=O)c2ccnc(Cl)c2)C1 (configuration not stated) | inactive
99 | COc1ccc(NC(=O)N(C)C[C@H]2Oc3ncc(C#C[C@@H](C)O)cc3C(=O)N([C@H](C)CO)C[C@H]2C)cc1 | inactive
100 | CCCNC(=O)C1(C)CCN(C(=O)c2ccc(F)cc2Cl)C1 (configuration not stated) | inactive
101 | COc1ccccc1CNC(=O)C1CCN(c2nc3ccccc3o2)CC1 | inactive
102 | C[C@H]1CN([C@@H](C)CO)S(=O)(=O)c2ccc(-c3cccc(F)c3)cc2O[C@@H]1CN(C)C | inactive
